Screening results: PubChem BioAssay, several laboratories
GDH-TPI inh = GDH-TPI coupled enzyme inhibition counter-screen; GDH-TPI coupled enzyme counterscreen, NADH absorbance; inhibition, % at 4.8 µM; hit rate 1.2% among 360,000; AID 588335;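 also: 0% = DMSO wells and 100% = wells lacking the enzyme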
Mtb FBA inh = inhibits M. tuberculosis FBA enzyme; P9WQA3; purified M. tuberculosis FBA, fluorescence read-out; inhibition, % at 1 µM; hit rate 2.3% among 360,000; in the data active = inhibition above about 27%;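 also: 0% = vehicle and 100% = reference inhibitor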
Target sequence (P9WQA3 whole entry, looked up): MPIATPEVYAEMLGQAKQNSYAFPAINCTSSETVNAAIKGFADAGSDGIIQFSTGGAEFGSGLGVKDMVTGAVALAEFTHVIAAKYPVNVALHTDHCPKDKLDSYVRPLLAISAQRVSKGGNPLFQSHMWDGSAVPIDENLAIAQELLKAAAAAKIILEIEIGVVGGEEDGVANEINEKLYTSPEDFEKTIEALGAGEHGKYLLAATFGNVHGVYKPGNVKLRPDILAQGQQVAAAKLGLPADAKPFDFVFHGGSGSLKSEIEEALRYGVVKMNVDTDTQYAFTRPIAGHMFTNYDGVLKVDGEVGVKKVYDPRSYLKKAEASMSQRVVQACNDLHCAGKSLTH
CCHF vOTU inh = blocks the CCHF virus ovarian tumor domain protease; hit rate 0.55% among 370,000; inhibition, % at 11.5 µM; CCHFV vOTU protease, Pep-AMC fluorescence; also: 0% = vehicle wells with enzyme and 100% = no enzyme wells
Mtb betalactam = beta-lactam sensitization of Mtb H37Rv | inhibition, % at 25 µM | hit rate 0.27% among 330,000 | M. tuberculosis H37Rv growth with meropenem, percent inhibition | AID 434955; call rule not given here;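 also: growth measured after seven days incubation then overnight dye step; 0% = bacteria only wells and 100% = bacteria with antibiotic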
MazEF act = MazEF (E. coli) toxin RNase activation; AID 504720; FAM/BHQ RNA-DNA oligo cleavage fluorescence, 5 h; activation, % at 20 µM; hit rate 0.32% among 350,000; in the data active = activation above about 50%
Target sequence (P0AE70 whole entry, looked up): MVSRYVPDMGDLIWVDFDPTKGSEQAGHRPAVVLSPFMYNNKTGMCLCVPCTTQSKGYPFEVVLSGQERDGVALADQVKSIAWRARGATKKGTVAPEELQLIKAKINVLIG
Starred values were filed as active, the others as inactive. Hits are enriched below; roughly 4% of the tested compounds scored in any of these assays. Rule as the data show it, unless noted: active = inhibition above about 30%; inactive = the rest.

What do the screens show for `OC[C@@H]1CN(CCN2CCOCC2)C[C@H](n2cnc3c(NC4CCCC4)ncnc32)O1`?
GDH-TPI inh: 5; Mtb FBA inh: 5; CCHF vOTU inh: 4

How did CC(C)(C)c1nnc(N/N=C/c2ccccc2O)n(N)c1=O do in these assays?
GDH-TPI inh: 36*; Mtb FBA inh: 0; CCHF vOTU inh: 4; Mtb betalactam: 7; MazEF act: 0

Results for CCN1C=C(C(=O)OC)C(c2cccc(C)c2)C(C(=O)OC)=C1 ?
GDH-TPI inh: 17; Mtb FBA inh: active; CCHF vOTU inh: -266; Mtb betalactam: 27; MazEF act: 7

Results for Cc1ccc(NC(=O)Cc2cccc(OC(F)F)c2)c(S(=O)(=O)N2CCOCC2)c1 ?
CCHF vOTU inh: 12

How did Cc1noc(/C=C/N(C)C)c1S(=O)(=O)N1CCCC(C(=O)NCc2cccs2)C1 (centres undefined) do in these assays?
GDH-TPI inh: 38*; Mtb FBA inh: 0; CCHF vOTU inh: 16; Mtb betalactam: 7; MazEF act: -2

What do the screens show for `CCn1cc(/C=C(\NC(=O)c2ccccc2F)C(=O)N2CCN(C)CC2)c2ccccc21`?
GDH-TPI inh: 39*; Mtb FBA inh: 1; CCHF vOTU inh: 7; MazEF act: -1

Results for Cn1c(NN)nc2ccccc2c1=O ?
GDH-TPI inh: 4; Mtb FBA inh: 5; CCHF vOTU inh: -1; Mtb betalactam: 4; MazEF act: -3

What do the screens show for `O=C(COC(=O)/C=C/c1cccc(F)c1)Nc1cccc(S(=O)(=O)NC2=NCCCCC2)c1`?
GDH-TPI inh: 3; Mtb FBA inh: 1; CCHF vOTU inh: 4; Mtb betalactam: -1; MazEF act: 0

Results for N#Cc1c(-c2ccccc2)cc2nc3ccccc3n2c1N ?
GDH-TPI inh: 23; Mtb FBA inh: 147*; CCHF vOTU inh: -61; Mtb betalactam: 2; MazEF act: -1

Results for Cc1ccc(C2=N/C(=C\c3coc4ccccc4c3=O)C(=O)O2)cc1 ?
CCHF vOTU inh: 16

Results for COc1ccc(-c2cc(C(=O)Oc3ccc([N+](=O)[O-])cc3)c3ccccc3n2)cc1 ?
GDH-TPI inh: 23; Mtb FBA inh: active; CCHF vOTU inh: -122; Mtb betalactam: 23; MazEF act: 7

Results for CCOC(=O)c1nn(-c2ccccc2)c(C#N)c1N ?
GDH-TPI inh: 10; Mtb FBA inh: active; CCHF vOTU inh: -164; Mtb betalactam: 7; MazEF act: 5

How did COc1cccc(C(=O)N[C@H](C(=O)N2CCC[C@H]2C(=O)NCc2ccccc2)C(C)C)c1 do in these assays?
CCHF vOTU inh: 3

What do the screens show for `COc1ccc(-c2nc3ccccc3nc2-c2ccccc2)cc1OC`?
GDH-TPI inh: 31*; Mtb FBA inh: -2; CCHF vOTU inh: -6; Mtb betalactam: 5; MazEF act: 0

What do the screens show for `CN(C)S(=O)(=O)c1ccc2nc(NC(=O)c3cccnc3)sc2c1`?
GDH-TPI inh: 36*; Mtb FBA inh: 0; CCHF vOTU inh: -6; Mtb betalactam: -4; MazEF act: -5

Results for CC12CCC(C(=O)C1)C1(C)CCCC(=O)C21 (centres undefined) ?
GDH-TPI inh: 4; Mtb FBA inh: 1; CCHF vOTU inh: -2; MazEF act: -1

What do the screens show for `NS(=O)(=O)c1ccc(NC(=O)c2ccc3c(c2)CCCC3)cc1`?
GDH-TPI inh: 6; Mtb FBA inh: 0; CCHF vOTU inh: 12; Mtb betalactam: 3; MazEF act: 72*

How did COC(=O)[C@]1(C#N)CC(=O)N(C)[C@@H]1c1ccccc1 do in these assays?
CCHF vOTU inh: 1

What do the screens show for `COC(=O)c1cc2c(c3c4cc(F)ccc4n(S(=O)(=O)c4ccc(C)cc4)c13)C(=O)N(Cc1ccc(N(C)C)cc1)C2`?
CCHF vOTU inh: 6

Results for CCC(C)N(C(=O)c1oc(=O)c2ccccc2c1-c1ccc(C)cc1)C(C)CC (centres undefined) ?
CCHF vOTU inh: 18

Results for COc1ccc(-c2nc3c(-c4ccccc4)cnn3cc2C)cc1F ?
GDH-TPI inh: 12; Mtb FBA inh: 2; CCHF vOTU inh: -6; Mtb betalactam: 9; MazEF act: -2

What do the screens show for `COC(=O)CSc1ncnc2c1sc1nc(N3CCOCC3)c3c(c12)CCCC3`?
GDH-TPI inh: 5; Mtb FBA inh: 0; CCHF vOTU inh: 7; Mtb betalactam: 1; MazEF act: -12

What do the screens show for `Cc1cc(C(=O)CSc2nncn2C)c(C)n1-c1ccccc1`?
GDH-TPI inh: 3; Mtb FBA inh: -2; CCHF vOTU inh: -4; Mtb betalactam: 1; MazEF act: 57*

How did C#CCN1C(=O)[C@]2(NCCc3c2[nH]c2ccc(OC)cc32)c2ccccc21 do in these assays?
CCHF vOTU inh: -7

Results for COc1ccc(-c2cc(C(=O)OCC(=O)c3ccc(C)c([N+](=O)[O-])c3)c3ccccc3n2)cc1 ?
GDH-TPI inh: 8; Mtb FBA inh: 6; CCHF vOTU inh: 1; Mtb betalactam: 2; MazEF act: -1

What do the screens show for `CCc1ccc(/C=C2\SC(N3CCCC3)=NC2=O)cc1`?
GDH-TPI inh: 25; Mtb FBA inh: -2; CCHF vOTU inh: 9; Mtb betalactam: -9; MazEF act: 3

Results for O=C(NCCc1ccccc1)c1nc2ncccn2n1 ?
GDH-TPI inh: 1; Mtb FBA inh: 0; CCHF vOTU inh: -2; Mtb betalactam: -8; MazEF act: 3

How did COc1ccccc1/C=N/NC(=O)c1[nH]c(C)c(C(=O)N/N=C/c2ccccc2OC)c1C do in these assays?
GDH-TPI inh: 54*; Mtb FBA inh: -2; CCHF vOTU inh: 16; Mtb betalactam: 6; MazEF act: 2

Results for O=C(/C=C/c1cccs1)Nc1cccc(NC(=O)/C=C/c2cccs2)n1 ?
GDH-TPI inh: 57*; Mtb FBA inh: 0; CCHF vOTU inh: 5; Mtb betalactam: 96; MazEF act: 0

Results for CCOC(=O)c1cccc(C(=O)OCC)n1 ?
GDH-TPI inh: 1; Mtb FBA inh: -6; CCHF vOTU inh: -4; Mtb betalactam: -6; MazEF act: 9

How did CCN(CC)c1ccc(/C=N/NC(=O)CNC(=O)C2COc3ccccc3O2)c(O)c1 (centres undefined) do in these assays?
GDH-TPI inh: 33*; Mtb FBA inh: 5; CCHF vOTU inh: 25; Mtb betalactam: -8; MazEF act: -5

What do the screens show for `CC(C)(C)C(=O)OC12CCCN(C1)/C(=C/c1cccc(Cl)c1)C2` (centres undefined)?
CCHF vOTU inh: 10

How did Cc1ccc2c(c1)-c1c(cnn1CC(=O)NCCc1ccccc1F)CO2 do in these assays?
CCHF vOTU inh: 0
